Myeloid diff 2 – induction of myeloid progenitor differentiation, primary screen, cell-based, flow cytometry, MLPCN library. ER-HoxA9 myeloid progenitors, lysozyme-GFP differentiation. calls only at 10 µM. 1% of 360,000 active;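 active = normalized GFP-positive differentiation at or above the plate's own cutoff, the solvent-only control mean plus 3 SD; inconclusive = no clear call, values can overlap the other calls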;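 also: cells exposed to compound for four days before flow analysis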
CRFBP-R2 agonist – agonists of CRF-BP/CRF-R2 complex, primary screen, cell-based, HEK293, calcium dye fluorescence, uHTS. AID 588473, 2011. 0.46% of 350,000 active. CRF-binding protein / CRF receptor 2 complex (human). activation, % at 13.2 µM. calcium dye fluorescence (FLIPR); percent of saturating CRF peptide response;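 active = activation of at least 50%, plus an integration ratio under a set limit after plate pattern correction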
RTF Ca sens inh – cardiac RTF calcium sensitivity inhibitors, primary screen, biochemical, IANBD-TnC fluorescence, EC70 calcium; Troponin I, cardiac muscle (Homo sapiens) + Troponin T, cardiac muscle (Homo sapiens) + …; IANBD-labeled cardiac RTF, Ca2+ fluorescence; inhibition, % at 7.15 µM; 0.12% of 340,000 active;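 active = inhibition above the mean inhibition of all tested compounds plus 3 SD, cut at about 17% in these data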;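 also: assay run at fixed EC70 calcium of 1.6 mM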
CRFBP-R2 block – antagonists of CRF-BP/CRF-R2 complex, primary screen, cell-based, HEK293, calcium dye fluorescence, uHTS; inhibition, % at 11.8 µM; 0.59% of 350,000 active; AID 588475, 2011; CRF-induced calcium fluorescence;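 active = inhibition of the ligand-induced calcium signal above about 50% at the single tested concentration, limit read from the data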
cardiac RTF act – cardiac RTF calcium sensitivity activators, primary screen, biochemical, IANBD-TnC fluorescence, EC20 calcium. Troponin I, cardiac muscle (Homo sapiens) + Troponin T, cardiac muscle (Homo sapiens) + …. IANBD-labeled TnC RTF fluorescence at EC20 calcium; 0% EC20 calcium, 100% full calcium. activation, % at 7.2 µM. 0.24% of 340,000 active. AID 493008, 2010;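 active = activation above the mean over all tested compounds plus 3 SD, cut at about 30% in these data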;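 also: rise in fluorescence read as greater calcium sensitivity of cardiac thin filaments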
Each line names hits and unclear results; the compound was inactive in the other large screens. Only some compounds are listed: those with a hit (about 2.2% of all), similar ones and a draw of the others.

Nc1ccc2nc3c(=O)n(CCc4ccccc4)c(=O)[nH]c3nc2c1	Myeloid diff 2 active, CRFBP-R2 agonist 195.5 (no result: RTF Ca sens inh, cardiac RTF act)
Cc1ccc(-c2[nH]c(-c3ccccc3)nc2SCC(=O)NCC2CCCO2)cc1 (stereo not drawn)	none
CC(=O)N[C@H]1[C@H]([C@H](O)[C@H](O)CO)O[C@](O)(C(=O)O)C[C@@H]1O	none
Cc1cnc(C(=O)OCC(=O)Nc2cc(Cl)ccc2C#N)cn1	none
Cc1ccc(S(=O)(=O)N(C)c2ccc(C(=O)N3CCN(Cc4ccc5c(c4)OCO5)CC3)cc2)cc1	none
COc1cccc(NC(=O)[C@H](C)NC(=O)N2CCn3c2nc2ccccc23)c1	none
CN(c1ccc(C(=O)N2CCN(Cc3ccccc3)CC2)cc1)S(=O)(=O)c1ccccc1	Myeloid diff 2 active
N#CCC(=O)Nc1ccc(C(=O)OCC(=O)NC2CCCc3ccccc32)cc1 (stereo not drawn)	none
Cc1cc(OCC(=O)OCC(=O)NCc2cccs2)ccc1Cl	none
COc1ccc(C(=O)Nc2cc(C(C)=O)c(/C=C/N(C)C)oc2=O)cc1	CRFBP-R2 agonist 155.3
O=C(Nc1cccc2ccccc12)c1ccco1	none (no result: CRFBP-R2 agonist, RTF Ca sens inh, CRFBP-R2 block, cardiac RTF act)
CC1(C)CC(=O)C2=C(C1)c1c(ccc3ccccc13)NC2c1cc([N+](=O)[O-])cc([N+](=O)[O-])c1O (stereo not drawn)	CRFBP-R2 block 78
COc1ccc(NC(=O)CN2CCCC2c2cccs2)cc1S(=O)(=O)N1CCCCC1 (stereo not drawn)	CRFBP-R2 block 64
O=C(OCc1ccc(Br)cc1)c1cccnc1	none
Cc1ccc(OCC(=O)N2CCN(c3nnc(-c4ccc(C)cc4)c4ccccc34)CC2)cc1	CRFBP-R2 block 68
CCOc1cc(C2NC(=O)c3ccccc3O2)ccc1OC (stereo not drawn)	none
COCCn1c(=O)[nH]c(=O)c2c1nc(-c1ccc(-c3ccc(Cl)cc3[N+](=O)[O-])o1)n2Cc1ccccc1	none
CC(C)c1cc(-c2cc(C(=O)NCc3ccccc3)on2)nc(NC2CCCC2)n1	none
CCOc1ncccc1C(=O)OCC(=O)Nc1ccc(C)c(S(=O)(=O)N2CCOCC2)c1	none
Cc1cc2nc3c(=O)n(CCc4ccccc4)c(=O)[nH]c3nc2cc1N	CRFBP-R2 agonist 152.3, cardiac RTF act 515.7
O=C(O)c1ccc(/C=C2/SC(=S)N(Cc3ccccc3)C2=O)cc1	Myeloid diff 2 active
COc1ccc(N(CC(O)Cn2cnc3ccccc32)S(=O)(=O)c2ccc(C)cc2)cc1 (stereo not drawn)	none
CCOC(=O)CN1C(=O)N(CC(=O)OCC)C(c2ccccc2)(c2ccccc2)C1=O	none
COCCN1C(=O)COc2ccccc2C1C(=O)NC(C)(C)C (stereo not drawn)	none (no result: CRFBP-R2 agonist, RTF Ca sens inh, CRFBP-R2 block, cardiac RTF act)
O=C(O)C1Nc2c(Cl)cc(Cl)c(Cl)c2C2C=CCC12 (stereo not drawn)	none
Cc1cc(C(=O)N2CCc3ccccc3C2)on1	none
CN(Cc1ccccc1)C(=O)c1ccc(NC(=O)Cc2cccc(NC(=O)C3CCCN(C(=O)C4CCCC4)C3)c2)cc1 (stereo not drawn)	none
COc1ccc(C(=O)NNC(=O)c2ccccn2)cc1	none
COc1ccc2oc(-c3ccc(C)c(NC(=O)CSc4ccc(Cl)cc4)c3)nc2c1	Myeloid diff 2 active
O=C(NCC(c1ccco1)N1CCCC1)c1ccc(Cl)cc1 (stereo not drawn)	none
COc1ccc2c(-c3ccccc3)cc(SCC(N)=O)nc2c1	Myeloid diff 2 active
Cc1ccc(C2CC(c3cccs3)=NN2C(=O)CSc2nc(=O)n3cc(C)ccc3n2)cc1 (stereo not drawn)	Myeloid diff 2 active
CSCSC1=C(C#N)C(c2ccccc2Cl)C(C(C)=O)=C(C)N1 (stereo not drawn)	CRFBP-R2 block 55
NS(=O)(=O)c1cccc(NC(=O)COC(=O)CN2C(=O)c3ccccc3C2=O)c1	none
CC(C)CC(NC(N)=O)C(=O)NCc1ccccc1Cl (stereo not drawn)	Myeloid diff 2 active
CCOC(=O)C1=C(C)N(C[C@@H]2CC[C@@H](Cc3ccc(-c4ccccc4)cc3)O2)C(=O)NC1c1cccc([N+](=O)[O-])c1 (stereo partly drawn)	none
Cc1ccc(CNC(=O)CCC(=O)c2cccs2)cc1	CRFBP-R2 block 59.0
COc1cc(/C=C(\C#N)C(=O)c2c[nH]c3ccccc23)cc(OC)c1O	CRFBP-R2 agonist 85
CN(C(=O)COC(=O)CSc1ccccc1)c1c(N)n(Cc2ccccc2)c(=O)[nH]c1=O	none (no result: RTF Ca sens inh, cardiac RTF act)
Cc1ccc(C2CC(C(F)(F)F)n3ncc(C(=O)NCc4ccco4)c3N2)cc1 (stereo not drawn)	none
CC(C)(C)OC(=O)N1CCc2onc(-c3ccc(N)cc3)c2C1=O	none (no result: RTF Ca sens inh, cardiac RTF act)
Cc1c2ccccc2nc2c(F)c(NC(C)C)c(F)c(F)c12	Myeloid diff 2 active
O=C(c1ccc(Cl)c(Cl)c1)N1CCC(=O)N(C(COCc2cccc(Cl)c2)Cc2ccccc2)CC1 (stereo not drawn)	Myeloid diff 2 active
COc1cc(OC)cc(C(=O)NC(=S)Nc2ccc3c4c(cccc24)CC3)c1	Myeloid diff 2 active
CCC(c1nnc(SCC(=O)Nc2c(F)cccc2F)n1Cc1ccccc1)N(C)C (stereo not drawn)	CRFBP-R2 block 60.0
CCOc1cc(C)c(C(C)C)cc1S(=O)(=O)n1cnc(C)c1	CRFBP-R2 agonist 104 (no result: RTF Ca sens inh, cardiac RTF act)
COc1nc(-c2ccccc2)cc(-c2ccc3c(c2)OCO3)c1C#N	Myeloid diff 2 active
COc1cccc(Nc2ccccc2C(=O)O)c1	none
Cc1ccc(C)c(S(=O)(=O)NCc2ccc(C(=O)N3CCN(C)CC3)cc2)c1	none
Cc1cccc(C(=O)NC(=S)NNC(=O)c2cccs2)c1	CRFBP-R2 agonist 270
COc1ccc(C)cc1Nc1nc(-c2c[nH]c3ccccc23)cs1	Myeloid diff 2 active
Cc1ccc(S(=O)(=O)N2CCCC(C(=O)NCCc3ccc(Cl)cc3)C2)cc1 (stereo not drawn)	none (no result: RTF Ca sens inh, cardiac RTF act)
CSc1ccc(C2=C/C(=C3/SC(=S)NC3=O)c3ccccc3O2)cc1	Myeloid diff 2 active
O=C(COC(=O)c1ccc(Cl)nc1)Nc1cc(S(=O)(=O)N2CCOCC2)ccc1Cl	none
Cc1ccccc1C(=O)NNC(=S)NC(=O)c1cccs1	CRFBP-R2 agonist 99
CC(=O)C1=C(C)NC(SCC(=O)c2ccc(Cl)c(Cl)c2)=C(C#N)C1c1ccco1 (stereo not drawn)	Myeloid diff 2 active
CCN(CC(=O)NC(=O)NC1CCCCC1)Cc1nc2ccccc2c(=O)[nH]1	none
Cc1ccc(C(=O)N2CCCC(CCC(=O)NCc3ccc(F)c(F)c3)C2)cn1 (stereo not drawn)	Myeloid diff 2 inconclusive
CCCn1c(CN2CCN(C(=O)OCC)CC2)nc2c1c(=O)n(C)c(=O)n2C	none
O=C(NCC(c1ccco1)N1CCCCC1)c1ccc([N+](=O)[O-])s1 (stereo not drawn)	Myeloid diff 2 active (no result: RTF Ca sens inh, cardiac RTF act)
CCCC(=O)NC(c1ccco1)c1cc([N+](=O)[O-])c2cccnc2c1O (stereo not drawn)	Myeloid diff 2 active

Compound activity (PubChem)
